According to PubChem BioAssay AID1159580 (chemical genetic matrix, 2015):
About 2,000 (36%) of roughly 5,500 compounds were called active. Another 18% or so got no clear call; they are omitted. Cut-off read from the data, not from the text of the source: active = normalized growth mostly below about 0.91 (no sharp cut-off); inconclusive = no clear call, values can overlap the other calls; inactive = mostly above about 0.92. The list shows a part of the results.

Assay: chemical genetic growth profiling, strain panel (AID 1159580);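 note: tested at 20 µM; growth read once vehicle control cultures reached saturation at 30 °C; 1 = growth at the plate median or of vehicle wells; lower values mean less growth of the strain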
Conditions: growth OD

Measured: normalized growth

CCCNC1CCc2nc(N)sc2C1 (stereo unspecified)
inactive: S. cerevisiae deletion strains, locus YAL013W, strain DEP1, hits give low values 1.01 | S. cerevisiae deletion strains, locus YBR021W, strain FUR4, hits give low values 1.02 | S. cerevisiae deletion strains, locus YBR229C, strain ROT2, hits give low values 1.01 | S. cerevisiae deletion strains, locus YCL029C, strain bik1, hits give low values 0.997 | S. cerevisiae deletion strains, locus YDL035C, strain GPR1, hits give low values 1.02 | S. cerevisiae deletion strains, locus YDL074C, strain BRE1, hits give low values 1.04 | S. cerevisiae deletion strains, locus YDL101C, strain DUN1, hits give low values 1.01 | S. cerevisiae deletion strains, locus YDL134C, strain PPH21, hits give low values 1.01 | S. cerevisiae deletion strains, locus YDL185W, strain tfp1, hits give low values 1.01 | S. cerevisiae deletion strains, locus YDL192W, strain arf1, hits give low values 1 | S. cerevisiae deletion strains, locus YDR101C, strain arx1, hits give low values 0.988 | S. cerevisiae deletion strains, locus YDR150W, strain NUM1, hits give low values 1.01 | S. cerevisiae deletion strains, locus YDR162C, strain NBP2, hits give low values 1.01 | S. cerevisiae deletion strains, locus YDR318W, strain mcm21, hits give low values 1 | S. cerevisiae deletion strains, locus YDR388W, hits give low values 0.994 | S. cerevisiae deletion strains, locus YDR502C, strain sam2, hits give low values 0.995 | S. cerevisiae deletion strains, locus YEL061C, strain CIN8, hits give low values 1.01 | S. cerevisiae deletion strains, locus YER110C, hits give low values 0.99 | S. cerevisiae deletion strains, locus YER155C, strain BEM2, hits give low values 0.983 | S. cerevisiae deletion strains, locus YER167W, strain BCK2, hits give low values 1.01 | S. cerevisiae deletion strains, locus YGL078C, strain dbp3, hits give low values 1.01 | S. cerevisiae deletion strains, locus YGL086W, strain mad1, hits give low values 0.994 | S. cerevisiae deletion strains, locus YGL248W, strain PDE1, hits give low values 1.01 | S. cerevisiae deletion strains, locus YGR078C, strain PAC10, hits give low values 1.03 | S. cerevisiae deletion strains, locus YGR135W, strain pre9, hits give low values 1 | S. cerevisiae deletion strains, locus YGR229C, strain SMI1, hits give low values 1.03 | S. cerevisiae deletion strains, locus YGR252W, strain gcn5, hits give low values 1.03 | S. cerevisiae deletion strains, locus YHR030C, strain SLT2, hits give low values 1.01 | S. cerevisiae deletion strains, locus YHR079C, strain IRE1 (second series), hits give low values 0.995 | S. cerevisiae deletion strains, locus YHR094C, strain hxt1, hits give low values 1 | S. cerevisiae deletion strains, locus YHR129C, strain ARP1, hits give low values 1.01 | S. cerevisiae deletion strains, locus YHR200W, strain rpn10, hits give low values 1 | S. cerevisiae deletion strains, locus YIL066C, strain RNR3, hits give low values 1.02 | S. cerevisiae deletion strains, locus YIL073C, strain SPO22, hits give low values 1.03 | S. cerevisiae deletion strains, locus YIL125W, strain kgd1, hits give low values 1 | S. cerevisiae deletion strains, locus YIR030C, strain dcg1, hits give low values 0.998 | S. cerevisiae deletion strains, locus YJL095W, strain BCK1, hits give low values 1.02 | S. cerevisiae deletion strains, locus YJL134W, strain LCB3, hits give low values 1.01 | S. cerevisiae deletion strains, locus YJL168C, strain set2, hits give low values 1 | S. cerevisiae deletion strains, locus YJL187C, strain SWE1 (second series), hits give low values 1.01 | S. cerevisiae deletion strains, locus YJR043C, strain POL32, hits give low values 1 | S. cerevisiae deletion strains, locus YJR075W, strain HOC1, hits give low values 1 | S. cerevisiae deletion strains, locus YKL009W, strain mrt4, hits give low values 1.02 | S. cerevisiae deletion strains, locus YKL068W, hits give low values 1.01 | S. cerevisiae deletion strains, locus YKL085W, strain MDH1 (second series), hits give low values 1.01 | S. cerevisiae deletion strains, locus YKL085W, strain MDH1, hits give low values 1.01 | S. cerevisiae deletion strains, locus YKL190W, strain CNB1, hits give low values 1.02 | S. cerevisiae deletion strains, locus YKR001C, strain vps1, hits give low values 1.01 | S. cerevisiae deletion strains, locus YLR039C, strain RIC1, hits give low values 1.05 | S. cerevisiae deletion strains, locus YLR058C, strain SHM2, hits give low values 1.01 | S. cerevisiae deletion strains, locus YLR102C, strain apc9, hits give low values 0.997 | S. cerevisiae deletion strains, locus YLR262C, strain YPT6, hits give low values 1.06 | S. cerevisiae deletion strains, locus YLR268W, strain sec22, hits give low values 0.992 | S. cerevisiae deletion strains, locus YLR330W, strain CHS5, hits give low values 1.01 | S. cerevisiae deletion strains, locus YLR342W, strain FKS1 (second series), hits give low values 1.02 | S. cerevisiae deletion strains, locus YLR371W, strain rom2, hits give low values 1 | S. cerevisiae deletion strains, locus YLR418C, strain cdc73, hits give low values 1.01 | S. cerevisiae deletion strains, locus YML016C, strain PPZ1, hits give low values 1 | S. cerevisiae deletion strains, locus YML032C, strain rad52, hits give low values 0.992 | S. cerevisiae deletion strains, locus YML124C, strain tub3, hits give low values 1 | S. cerevisiae deletion strains, locus YMR078C, strain ctf18, hits give low values 0.999 | S. cerevisiae deletion strains, locus YMR223W, strain ubp8, hits give low values 1.01 | S. cerevisiae deletion strains, locus YMR263W, strain SAP30, hits give low values 1.01 | S. cerevisiae deletion strains, locus YMR307W, strain GAS1, hits give low values 0.995 | S. cerevisiae deletion strains, locus YNL067W, strain RPL9B, hits give low values 1.01 | S. cerevisiae deletion strains, locus YNL128W, strain TEP1, hits give low values 1.02 | S. cerevisiae deletion strains, locus YNL153C, strain GIM3, hits give low values 1 | S. cerevisiae deletion strains, locus YNL233W, strain BNI4, hits give low values 1.01 | S. cerevisiae deletion strains, locus YNL250W, strain rad50, hits give low values 0.996 | S. cerevisiae deletion strains, locus YNL271C, strain bni1, hits give low values 0.993 | S. cerevisiae deletion strains, locus YNL298W, strain CLA4, hits give low values 1.03 | S. cerevisiae deletion strains, locus YNL307C, strain MCK1, hits give low values 0.995 | S. cerevisiae deletion strains, locus YNL322C, strain KRE1, hits give low values 1.01 | S. cerevisiae deletion strains, locus YNR052C, strain pop2, hits give low values 1 | S. cerevisiae deletion strains, locus YOL006C, strain TOP1, hits give low values 1.03 | S. cerevisiae deletion strains, locus YOL012C, strain htz1 1.08 | S. cerevisiae deletion strains, locus YOL147C, strain pex11, hits give low values 0.995 | S. cerevisiae deletion strains, locus YOR061W, strain CKA2, hits give low values 1.01 | S. cerevisiae deletion strains, locus YOR069W, strain VPS5, hits give low values 1.01 | S. cerevisiae deletion strains, locus YOR136W, strain idh2, hits give low values 1 | S. cerevisiae deletion strains, locus YOR144C, strain elg1, hits give low values 1.01 | S. cerevisiae deletion strains, locus YOR184W, strain ser1, hits give low values 1.02 | S. cerevisiae deletion strains, locus YOR316C, strain cot1, hits give low values 1 | S. cerevisiae deletion strains, locus YPL055C, strain LGE1, hits give low values 1.06 | S. cerevisiae deletion strains, locus YPL241C, strain CIN2, hits give low values 1.01 | S. cerevisiae deletion strains, locus YPR119W, strain clb2, hits give low values 1.01 | S. cerevisiae deletion strains, locus YPR141C, strain kar3, hits give low values 0.996 | S. cerevisiae deletion strains, locus YPR163C, strain tif3, hits give low values 0.993 | S. cerevisiae deletion strains, locus YPR167C, strain met16, hits give low values 1.01 | S. cerevisiae deletion strains, strain wtn01, hits give low values 0.989 | S. cerevisiae strains, strain wild type, hits give low values 1.01
